# Screening results as filed in PubChem BioAssay.
# EPAC2 antagonist – antagonists of human EPAC2 | Q8WZA2 | EPAC2 GEF exchange of Rap1B-BODIPY-GDP, fluorescence | Potency, µM (top dose mostly 114 µM), without a hit: top-dose activity, negative = inhibition, hits mostly inhibitors | 0.18% of 360,000 active | AID 720708; further: potency means the concentration at half of the fitted maximal effect; on the % scale 0 is the no-effect control and ±100 the full control effect; nearly all actives have a fitted effect of over 45% in size
# TSHR antag – human thyrotropin receptor antagonism; P16473; TSHR-expressing cells, TSH-stimulated cAMP HTRF, 2 h; stronger effect = lower value; activity change, negative = inhibition, % at 11.5 µM; 0.2% of 330,000 active; AID 504810;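 active means activity change below a set negative limit, meaning inhibition stronger than a set level, cut at about -70% in these data; inconclusive means activity change between two set negative limits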; further: on the % scale 0 is the no-effect control and ±100 the full control effect
#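 Competitive HTRF cAMP read-out (cryptate anti-cAMP antibody, cAMP-d2; 30 min, room temperature) in freshly harvested TSHR cells. Compounds added before TSH at EC80 (4nM final), followed by 2 hours' incubation at 37 deg C.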
# EPAC2 agonist – EPAC2 (human) agonism; EPAC2 activation, biochemical qHTS; response scale: 100% = 6.5 mM cAMP response; 0.079% of 360,000 active; Potency, µM (doses to about 154 µM), without a hit: at the highest dose activation, usual class: activators; further: potency means the concentration at half of the fitted maximal effect; nearly all actives have a fitted effect of over 50% in size
#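 Compounds were titrated in qHTS against a Rap1B-BODIPY-GDP (250 nM) complex with EPAC2 (100 nM) and GDP (50 uM). BODIPY-GDP release tracked at 480/540 nm over 30 min at room temperature, normalized to 6.5 mM cAMP.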
# EPAC1 agonist – agonists of human EPAC1; EPAC1 agonist qHTS, biochemical assay; response scale: 100% = response to 6.5 mM cAMP; AID 720707; O95398; 0.073% of 360,000 active; Potency, µM (highest dose often 154 µM), for the others: top-dose activation, hits mostly activators; further: potency means the concentration at half of the fitted maximal effect; nearly all actives have a fitted effect of over 60% in size
# Target sequence (O95398 whole entry, looked up): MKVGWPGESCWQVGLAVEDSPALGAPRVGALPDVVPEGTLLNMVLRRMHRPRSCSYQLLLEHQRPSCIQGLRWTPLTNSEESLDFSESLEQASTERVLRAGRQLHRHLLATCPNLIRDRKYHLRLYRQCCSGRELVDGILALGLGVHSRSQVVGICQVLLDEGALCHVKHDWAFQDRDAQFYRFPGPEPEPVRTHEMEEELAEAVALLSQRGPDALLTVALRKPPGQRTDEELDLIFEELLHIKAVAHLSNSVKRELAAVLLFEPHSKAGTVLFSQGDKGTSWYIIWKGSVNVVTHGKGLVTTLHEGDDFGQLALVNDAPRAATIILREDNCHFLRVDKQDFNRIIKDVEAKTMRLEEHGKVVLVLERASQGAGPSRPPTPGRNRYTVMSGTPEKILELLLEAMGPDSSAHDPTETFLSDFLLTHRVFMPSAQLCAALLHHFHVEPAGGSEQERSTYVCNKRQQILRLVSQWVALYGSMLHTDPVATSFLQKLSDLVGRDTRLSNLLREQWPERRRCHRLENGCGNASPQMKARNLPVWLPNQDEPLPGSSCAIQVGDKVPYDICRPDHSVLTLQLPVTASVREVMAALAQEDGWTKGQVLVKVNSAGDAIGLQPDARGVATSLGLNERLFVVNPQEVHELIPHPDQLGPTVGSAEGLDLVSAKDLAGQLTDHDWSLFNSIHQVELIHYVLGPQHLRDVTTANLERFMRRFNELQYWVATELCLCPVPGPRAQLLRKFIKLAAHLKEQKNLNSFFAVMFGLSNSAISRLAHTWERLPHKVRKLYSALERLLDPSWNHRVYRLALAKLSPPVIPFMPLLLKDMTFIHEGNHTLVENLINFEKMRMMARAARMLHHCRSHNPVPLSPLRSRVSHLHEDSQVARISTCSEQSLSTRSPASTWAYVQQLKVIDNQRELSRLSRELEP
#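 Fluorescent GDP-exchange assay: 100 nM EPAC1 with 250 nM Rap1B preloaded with BODIPY-GDP and 50 uM GDP; compounds tested as concentration series, 5 min at room temperature, then read every 5 min for 30 min (ex 480/em 540 nm); normalized to 6.5 mM cAMP.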
# PTHR1 agonist – PTHR1 (human) receptor agonism; Q03431; HEK293 GP2 PTHR1 cells, GloSensor cAMP luminescence, 1 h; Potency, µM (top dose mostly 115 µM), for inactives: at the top dose activation, usual class: activators; 0.075% of 410,000 active; AID 743266; further: potency means the concentration at half of the fitted maximal effect; nearly all actives have a fitted effect of over 55% in size
#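 HEK-293-derived GP2 cells expressing PTHR1 and a GloSensor cAMP reporter, 3,000/well, plated overnight, given luciferin plus IBMX (each 0.5 mM as added) for 1 h at 37 °C, then compound for 1 h at 37 °C. Luminescence was read after 15 min at room temperature.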
# EPAC1 antagonist – antagonists of human EPAC1. AID 720709. O95398. Potency, µM (highest dose often 115 µM), inactives show top-dose activity change, negative = inhibition, hits mostly inhibitors. EPAC1 GEF assay, Rap1b-BODIPY-GDP exchange fluorescence. 0.14% of 360,000 active;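 further: potency means the concentration at half of the fitted maximal effect; plate controls were vehicle for no effect and positive control for full effect; nearly all actives have a fitted effect of over 50% in size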
# Starred values were filed as active, the others as inactive; i = inactive; ? = inconclusive; nt = no result given; [ ] = another dose, or the depositor's remark. Only some compounds are listed: those with a hit (about 0.5% of all), similar ones and a draw of the others. Unless noted, the call rests on the fitted dose curve; in most records, active means well fitted curve in the direction sought with a large enough effect; inconclusive means small, poorly fitted or top-dose-only effect, or another doubt; inactive means no such curve, though single readings can be large; an effect the other way counts as inactive or inconclusive.
SMILES,EPAC2 antagonist,TSHR antag,EPAC2 agonist,EPAC1 agonist,PTHR1 agonist,EPAC1 antagonist
COc1cccc(C(=O)/C=C/c2ccc(OCC#N)c(OC)c2)c1,-2.5%,-0.7,12.9%,1.1%,i,22.4µM*
OCCN(Cc1ccccc1)c1ncnc2sccc12,17.5%,27.8,4.9%,11.3%,-24.1%,4.7%
O=C(NCc1ccccc1)c1[nH]c(C(F)(F)F)nc1-c1ccccc1,4.6%,nt,17.1%,-1.9%,-15.0%,-23.8%
CC(=O)[C@]1(O)Cc2c(O)c3c(c(O)c2[C@@H](O[C@H]2C[C@H](N)[C@H](O)[C@H](C)O2)C1)C(=O)c1ccccc1C3=O,105.0%,-17.4,112µM*,100µM*,-10.3%,127.2%
Cc1ccc(CN2Cc3cccc4c3[C@@H](CC2=O)[C@H](O)[C@H](O)C4)cc1,-5.2%,-19.0,0.6%,-3.2%,-8.7%,3.8%
CCOc1ccc(NC(=O)c2c(C)oc3nc(C)nc(N4CCOCC4)c23)cc1,nt,nt,nt,nt,i,nt
O=C1NC(=S)S/C1=C\c1cc(Cl)ccc1Cl,56.2µM*,nt,-11.3%,-6.6%,-31.7%,?
CC(=O)Nc1cccc(/C(C)=N/Nc2ccc(S(=O)(=O)Nc3ccccc3C(=O)O)cc2[N+](=O)[O-])c1,?,nt,-5.2%,-14.5%,-7.4%,50.1µM*
CCS(=O)(=O)c1ncc(Cl)c(C(=O)Nc2ccc(S(=O)(=O)N(C)c3ccccc3)cc2)n1,1.2%,-91.8*,17.4%,-1.3%,-22.0%,?
COc1cc(C=NNc2ccc(S(=O)(=O)Nc3ccccc3C(=O)O)cc2[N+](=O)[O-])ccc1O,?,nt,-16.3%,-4.4%,-29.7%,89.1µM*
CC1(Cc2cccc(F)c2)C(=O)Nc2ccc(-c3cccnc3)cc21 (stereo not drawn),?,nt,4.9%,-17.9%,-33.8%,-8.2%
COc1ccc(C(=O)Nc2ccc(NC(=O)c3cccs3)cc2)cc1OC,nt,nt,nt,nt,i,nt
Cc1ccc(C)c(S(=O)(=O)N2CCCOC2CNC(=O)C(=O)NCCC2=CCCCC2)c1 (stereo not drawn),5.4%,?,3.5%,4.5%,-31.9%,-20.4%
Cc1ccccc1C(=O)Nc1nc(-c2nnn(-c3ccc(C(C)C)cc3)c2C)ns1,nt,nt,nt,nt,-37.4%,nt
COc1cccc(Cn2c(=O)c3ccccc3n3nc(C)cc23)c1,50.1µM*,-7.1,14.3%,15.3%,-5.1%,-4.8%
CCN(CC(=O)Nc1ccc(NC(C)=O)cc1)C(=O)c1ccc(Sc2nncn2C)c([N+](=O)[O-])c1,-0.6%,nt,1.9%,1.6%,i,-6.0%
Cc1ccc(NC(=O)NCCc2c(C)nn(C)c2C)cc1Cl,nt,nt,nt,nt,-31.8%,nt
COC(=O)c1ccccc1-c1c2ccc(=N)cc-2oc2cc(N)ccc12,?,-2.9,0.0%,-9.3%,i,31.6µM*
CC1(Cc2ccc(Cl)cc2)C(=O)Nc2ccc(-c3cccnc3)cc21 (stereo not drawn),50.1µM*,nt,11.7%,-2.1%,-7.8%,-6.6%
CC1CN(S(=O)(=O)c2cccc(C(=O)Nc3ccccc3N3CCOCC3)c2)CC(C)O1 (stereo not drawn),10.7%,-10.8,1.8%,25.1µM*,-18.5%,-18.6%
COc1ccc(CNS(=O)(=O)c2ccc(-n3cccn3)cc2)cc1,3.7%,-8.8,-1.7%,1.9%,-23.5%,18.9%
Cc1nn(-c2ccc(N3CCOCC3)nn2)c(C)c1CCC(=O)NCc1ccccc1F,6.1%,-105.0*,-4.0%,4.7%,-24.0%,5.7%
CC1CCCN(S(=O)(=O)c2csc(C(N)=O)c2)C1 (stereo not drawn),11.5%,-139.9*,6.7%,-3.3%,i,-2.3%
Cc1ccc(F)c(S(=O)(=O)NC(=O)C2(C)CCN2C(=O)C2(c3ccc(Cl)cc3)CCC2)c1 (stereo not drawn),44.7µM*,nt,-1.3%,-3.1%,-49.5%,-7.6%
O=c1[nH][nH]c2c(N=Cc3ccccc3O)ccc(F)c12,3.9%,-22.5,-1.4%,3.5%,-10.8%,39.8µM*
SMILES,EPAC2 antagonist,TSHR antag,EPAC2 agonist,EPAC1 agonist,PTHR1 agonist,EPAC1 antagonist
Cc1cccc(/C=C/C(=O)c2cc(Br)ccc(=O)c2O)c1,0.0%,-87.8*,0.0%[15.6 µM],1.3%,-14.1%[57.5 µM],?
COc1cc(/C=C/C(=O)c2ccc(O)cc2)ccc1OCC#N,-10.1%,-2.2,8.3%,3.0%,-28.8%,?
Cn1c(=O)[nH]c(=O)c2c1nc(CN1CCN(c3ccccc3F)CC1)n2Cc1ccc(F)cc1,nt,nt,nt,nt,-45.7%,nt
COc1ccc(/C=N/NC(=O)c2[nH]c3ccc(Br)cc3c2-c2ccccc2)c(C(=O)O)c1OC,-14.1%,-9.3,-7.5%,-24.5%,-8.9%,79.4µM*
O=C(O)CC(SCC(=O)Nc1ccc(Cl)c(S(=O)(=O)N2CCOCC2)c1)C(=O)O (stereo not drawn),-0.7%,2.0,-4.8%,-3.9%,i,-21.8%
CC(C)(C)OC(=O)NCCc1nnc(S(=O)(=O)Cc2ccc(Cl)cc2Cl)o1,4.2%,-78.1*,1.4%,-1.6%,-22.7%,-16.5%
Cc1ccc(NC(=O)CSc2nc3ncc(Br)cc3[nH]2)cc1C,-4.4%,-87.8*,-5.4%,8.2%,-12.5%,-27.0%
O=C(O[C@@H]1OC2COC(=O)c3cc(O)c(O)c(O)c3-c3c(cc(O)c(O)c3O)C(=O)O[C@@H]([C@H]1O)[C@@H]2O)c1cc(O)c(O)c(O)c1,-13.8%,9.2,-1.7%,2.9%,-35.3%,89.1µM*
CCN(CC)c1cc(Cl)c2nonc2c1N,-20.4%,8.6,10.2%,-5.2%,-9.0%,8.6%
COc1ccc(Cn2c(O)c(C=Nc3ccccc3C(=O)O)c3ccccc3c2=O)cc1,?,-10.0,-14.0%,-6.8%,-11.5%,-10.2%
Cc1ccccc1C(=O)/C(C#N)=N/Nc1c(C)n(C)n(-c2ccccc2)c1=O,79.4µM*,-15.3,-68.5%,-10.9%,i,-6.7%
CCOc1ccc(/C=C/C(=O)c2cc(Br)ccc(=O)c2O)cc1,-14.1%,?,2.7%,11.0%,-58.7%,?
COc1ccc(N/C=C2\CCc3ccccc3C2=O)cc1,-0.2%,-9.6,100µM*,?,-41.0%,-20.1%
COc1ccc(/C=N/NC(=O)c2[nH]c3ccc(Br)cc3c2-c2ccccc2)cc1,2.7%,7.1,4.4%,6.3%,-8.2%,-8.2%
COc1ccc(OC)c(-c2cc(C(=O)Nc3c(C)nn(Cc4ccc(C)cc4)c3C)no2)c1,nt,nt,nt,nt,-9.8%,nt
Fc1ccccc1N1CCN(C2CCCN(Cc3cccc(C(F)(F)F)c3)C2)CC1 (stereo not drawn),?,9.9,2.2%,-7.7%,-13.8%,-3.2%
COc1cccc(COC(=O)c2ccc3c(c2)NC(=O)C(C)S3)c1OC (stereo not drawn),-5.2%,-17.0,-7.6%,-12.7%,-40.0%,-17.6%
Cn1c2ccccc2c2cc(/C=N/NC(=O)c3cc(O)ccc3O)ccc21,-0.2%,16.7,7.5%,8.6%,i,56.2µM*
